Activity calls are given as the source filed them.

This note sets out measurements from PubChem BioAssay.

The nature of assay [1]: small molecules captured by biotinylated probe aFSTL3 – biochemical, small-molecule microarray, fluorescence 635/667, stem cell growth factor project, primary screen (AID 1064).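 Note: measures binding of the biotinylated anti-FSTL3 antibody to printed compounds.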 The conditions noted are these: higher = more signal.
Assay [2] in a line: binders from COS7 lysate, DM2A8 probe, primary screen, torsin A project, cell lysate, small-molecule microarray, fluorescence 635/667 (AID 1065). As to conditions: higher = more signal, COS7 lysate expressing mutant human TOR1A.
The nature of assay [3]: small molecules captured by biotinylated probe aFGF2 – biochemical, small-molecule microarray, fluorescence 635/667, stem cell growth factor project, primary screen (AID 1067).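 Note: measures binding of biotinylated aFGF2 protein to printed compounds on slides; z-score merges feature fluorescence and signal-to-noise across triplicate slides.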 As to conditions: higher = more signal.
A short description of assay [4]: small molecules captured by biotinylated probe aFGF10 – biochemical, small-molecule microarray, fluorescence 635/667, stem cell growth factor project, primary screen (AID 1071).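 Note: score merges 667 nm spot intensity and signal to noise from triplicate slides.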 As to conditions: higher = more signal.
For assay [5], the target named is Neurogenic locus notch homolog protein 2 (Homo sapiens) (UniProt Q04721). Put plainly: small molecules binding Notch2 protein – biochemical, small-molecule microarray, 635 nm fluorescence, stem cell growth factors, primary screen (AID 1073). As to conditions: higher = more signal.
Assay [6] concerns the target Pro-neuregulin-1, membrane-bound isoform (Homo sapiens) (UniProt Q02297). As to the kind of experiment: small molecules binding neuregulin-1 protein – biochemical, small-molecule microarray, fluorescence 635/667, psychiatric disease protein project, primary screen (AID 1075).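 Note: score combines 667 nm spot fluorescence with signal to noise.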 As to conditions: NRG1 binding, 635 nm fluorescence, higher = more signal.
Assay [7] has as its system Neuregulin-1 EGF-like domain. Put plainly: small molecules binding NRG1 EGF domain – biochemical, small-molecule microarray, 635 nm fluorescence, primary screen (AID 1081).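 Note: binding of the protein to compounds printed on small-molecule microarray slides.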 As to conditions: higher = more signal.
Assay [8] can be described thus: FRG1 expression reporter modulators in myotubes – cell-based, C2C12 myotubes, firefly/Renilla luciferase, luminescence, FRG1 inhibition for FSHD, primary screen (AID 1084). The conditions noted are these: FRG1 promoter luciferase, higher = more signal, called active from +8 up or from −8 down.
A short description of assay [9]: small molecules captured by biotinylated probe aFST – biochemical, small-molecule microarray, fluorescence 635/667, stem cell growth factor project, primary screen (AID 1086).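 Note: score merges 667 nm fluorescence with signal-to-noise of each printed compound spot.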 As to conditions: higher = more signal.
Assay [10] is described as follows: binders of probe aHhip on microarray, primary screen, stem cell growth factor project, biochemical, small-molecule microarray, fluorescence 635/667 (AID 1087).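 Note: score merges spot fluorescence at 667nm with spot signal to noise ratio.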 As to conditions: higher = more signal.
Assay [11] concerns PRMT1 (protein arginine N-methyltransferase 1). As to the kind of experiment: small molecules binding arginine methyltransferase PRMT1 – biochemical, small-molecule microarray, 635 nm fluorescence, primary screen (AID 1088).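 Note: binding of Prmt1 protein to compounds spotted on small-molecule microarray slides.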 As to conditions: higher = more signal.
A short description of assay [12]: growth effects on S. cerevisiae YJM789 – YJM789 clinical isolate, OD600, 24 h, basal, primary screen (AID 1089).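 Note: growth of clinical yeast isolate S. cerevisiae YJM 789 seeded 1000 cells per well; test concentration not given here.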 As to conditions: higher = more signal, called active from +8 up or from −8 down.
The nature of assay [13]: S. pombe growth modifiers, basal conditions – strain 972, OD600, 24 h, no modulator, primary screen (AID 1090).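 Note: basal condition with compound alone and no growth modifier present; test concentration not given here.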 As to conditions: S. pombe 972 growth, higher = more signal, called active from +8 up or from −8 down.
A short description of assay [14]: budding yeast growth modifiers under rapamycin – strain BY4716, OD600, 96 h, primary screen (AID 1091). Note: test concentration not given here. As to conditions: S. cerevisiae BY4716 + rapamycin, higher = more signal, called active from +8 up or from −8 down.
Assay [15] deals with Torsin-1A-interacting protein 2 (Homo sapiens) (UniProt Q8NFQ8). Put plainly: small molecules binding lysate-expressed LULL1 – cell lysate, human LULL1 lysate, 635/667 nm fluorescence, primary screen (AID 1092).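 Note: probe is lysate of COS7 cells overexpressing human LULL1; score merges per-feature 667 nm fluorescence with signal-to-noise.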 As to conditions: small-molecule microarray, hLULL1 lysate binding, 635 nm fluorescence; higher = more signal.
The nature of assay [16]: optical density change of DRC41 E. coli – strain DRC41, OD650, 24 h, E. coli filamentation project, primary screen (AID 1093).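 Note: MC1000 strain lacking acrAB efflux and sulA so SOS filamentation is blocked; test concentration not given here.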 The conditions noted are these: E. coli DRC41 growth, higher = more signal, called active from +8 up or from −8 down.
A short description of assay [17]: probe aLefty2 binding to arrayed compounds – biochemical, biotinylated probe, 635/667 nm fluorescence, primary screen (AID 1094).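 Note: score merges spot fluorescence near 667 nm with spot signal-to-noise ratio.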 The conditions noted are these: small-molecule microarray, higher = more signal.
The subject of assay [18] is Noggin (protein binding on small-molecule microarray). As to the kind of experiment: small molecules binding Noggin protein – biochemical, 635/667 nm fluorescence, primary screen (AID 1095).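 Note: score merges 667 nm feature fluorescence with signal to noise over triplicate slides.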 As to conditions: 635 nm fluorescence, higher = more signal.
The target in assay [19] is Neurogenic locus notch homolog protein 3 (Homo sapiens) (UniProt Q9UM47). Put plainly: small molecules binding NOTCH3 protein – biochemical, 635/667 nm fluorescence, primary screen (AID 1096). The conditions noted are these: small-molecule microarray, 635 nm fluorescence, higher = more signal.
Assay [20] is described as follows: probe aEGFR binding to arrayed compounds – biochemical, biotinylated probe, 635/667 nm fluorescence, primary screen (AID 1097).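 Note: probe is a biotinylated anti-EGFR antibody binding compounds printed on slides; score combines fluorescence near 667 nm and signal to noise of each spot.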 As to conditions: small-molecule microarray, higher = more signal.

Sequence of Neurogenic locus notch homolog protein 3 (Homo sapiens) (Q9UM47 whole entry, looked up): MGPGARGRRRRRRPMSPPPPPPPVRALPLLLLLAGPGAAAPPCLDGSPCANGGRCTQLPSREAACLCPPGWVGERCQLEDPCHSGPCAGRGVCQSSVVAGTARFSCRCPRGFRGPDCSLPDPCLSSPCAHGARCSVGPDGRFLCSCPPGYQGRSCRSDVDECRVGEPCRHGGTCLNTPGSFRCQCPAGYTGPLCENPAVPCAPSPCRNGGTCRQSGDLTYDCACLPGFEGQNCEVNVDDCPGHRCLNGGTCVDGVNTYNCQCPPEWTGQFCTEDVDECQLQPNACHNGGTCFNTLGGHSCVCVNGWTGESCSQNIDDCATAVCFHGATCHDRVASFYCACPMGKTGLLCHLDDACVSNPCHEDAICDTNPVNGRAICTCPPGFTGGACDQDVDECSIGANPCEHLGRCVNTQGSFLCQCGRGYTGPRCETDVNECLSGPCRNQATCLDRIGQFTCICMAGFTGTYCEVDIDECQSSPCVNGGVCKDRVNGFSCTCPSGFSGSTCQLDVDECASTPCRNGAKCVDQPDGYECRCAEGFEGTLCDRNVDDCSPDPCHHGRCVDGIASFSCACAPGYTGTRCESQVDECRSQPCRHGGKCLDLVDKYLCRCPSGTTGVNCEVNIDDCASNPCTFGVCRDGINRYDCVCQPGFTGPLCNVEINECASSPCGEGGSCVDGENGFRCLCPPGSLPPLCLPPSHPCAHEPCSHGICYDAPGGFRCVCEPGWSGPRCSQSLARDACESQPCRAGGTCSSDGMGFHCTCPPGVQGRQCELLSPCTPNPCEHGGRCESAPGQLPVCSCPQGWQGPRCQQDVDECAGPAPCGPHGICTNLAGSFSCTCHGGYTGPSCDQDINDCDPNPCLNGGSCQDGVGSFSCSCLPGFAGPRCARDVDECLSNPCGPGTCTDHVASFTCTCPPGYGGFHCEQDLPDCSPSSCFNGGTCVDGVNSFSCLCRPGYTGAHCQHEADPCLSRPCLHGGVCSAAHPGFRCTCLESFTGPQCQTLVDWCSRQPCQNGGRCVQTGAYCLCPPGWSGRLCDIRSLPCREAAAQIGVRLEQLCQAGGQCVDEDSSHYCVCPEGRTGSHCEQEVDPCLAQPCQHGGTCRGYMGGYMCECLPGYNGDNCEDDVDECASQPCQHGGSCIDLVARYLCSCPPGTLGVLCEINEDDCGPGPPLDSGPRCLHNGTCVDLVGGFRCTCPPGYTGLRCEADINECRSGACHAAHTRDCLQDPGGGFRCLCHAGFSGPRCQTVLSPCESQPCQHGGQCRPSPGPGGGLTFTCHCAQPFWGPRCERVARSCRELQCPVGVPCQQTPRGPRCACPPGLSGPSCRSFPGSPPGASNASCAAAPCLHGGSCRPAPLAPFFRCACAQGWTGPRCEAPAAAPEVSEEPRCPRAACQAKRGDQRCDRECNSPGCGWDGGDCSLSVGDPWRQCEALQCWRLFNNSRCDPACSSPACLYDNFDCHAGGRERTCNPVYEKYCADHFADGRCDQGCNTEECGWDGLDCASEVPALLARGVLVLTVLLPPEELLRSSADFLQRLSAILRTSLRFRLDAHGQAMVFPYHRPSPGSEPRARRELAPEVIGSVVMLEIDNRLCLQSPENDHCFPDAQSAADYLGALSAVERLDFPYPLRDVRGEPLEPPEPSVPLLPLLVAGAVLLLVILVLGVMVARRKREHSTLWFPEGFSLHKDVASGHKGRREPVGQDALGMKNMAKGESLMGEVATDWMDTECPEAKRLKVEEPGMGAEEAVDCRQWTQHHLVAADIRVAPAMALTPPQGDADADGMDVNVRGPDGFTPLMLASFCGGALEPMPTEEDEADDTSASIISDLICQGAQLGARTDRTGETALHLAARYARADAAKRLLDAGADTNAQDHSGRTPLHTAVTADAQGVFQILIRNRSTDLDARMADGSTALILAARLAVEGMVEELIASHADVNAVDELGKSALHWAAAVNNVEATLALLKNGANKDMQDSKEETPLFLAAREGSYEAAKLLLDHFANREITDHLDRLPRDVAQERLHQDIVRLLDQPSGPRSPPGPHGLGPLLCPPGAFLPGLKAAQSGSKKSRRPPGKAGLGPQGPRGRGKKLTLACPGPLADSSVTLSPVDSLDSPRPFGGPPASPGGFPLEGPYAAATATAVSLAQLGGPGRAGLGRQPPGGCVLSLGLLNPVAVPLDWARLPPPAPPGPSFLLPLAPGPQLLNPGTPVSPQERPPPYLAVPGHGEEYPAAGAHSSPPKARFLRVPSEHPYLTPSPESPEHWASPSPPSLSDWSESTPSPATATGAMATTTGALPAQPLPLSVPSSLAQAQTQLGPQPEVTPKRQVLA
Sequence of Pro-neuregulin-1, membrane-bound isoform (Homo sapiens) (Q02297 whole entry, looked up, the tested form may be a part, canonical isoform): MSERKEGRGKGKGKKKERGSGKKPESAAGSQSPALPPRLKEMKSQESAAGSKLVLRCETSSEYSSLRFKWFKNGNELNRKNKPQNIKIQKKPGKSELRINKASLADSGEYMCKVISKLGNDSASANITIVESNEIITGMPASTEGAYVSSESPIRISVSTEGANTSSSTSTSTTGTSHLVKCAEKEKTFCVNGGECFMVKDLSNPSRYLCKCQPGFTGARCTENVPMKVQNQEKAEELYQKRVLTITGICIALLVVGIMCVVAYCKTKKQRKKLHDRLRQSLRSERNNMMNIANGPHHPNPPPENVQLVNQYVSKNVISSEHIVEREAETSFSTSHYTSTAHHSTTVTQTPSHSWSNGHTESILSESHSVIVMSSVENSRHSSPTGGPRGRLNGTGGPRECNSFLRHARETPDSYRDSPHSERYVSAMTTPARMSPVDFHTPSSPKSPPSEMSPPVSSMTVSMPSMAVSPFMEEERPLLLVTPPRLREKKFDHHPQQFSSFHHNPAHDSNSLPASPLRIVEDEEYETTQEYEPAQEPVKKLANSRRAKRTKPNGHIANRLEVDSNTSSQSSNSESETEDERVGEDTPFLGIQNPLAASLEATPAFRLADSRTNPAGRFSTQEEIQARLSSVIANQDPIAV
Sequence of Torsin-1A-interacting protein 2 (Homo sapiens) (Q8NFQ8 whole entry, looked up): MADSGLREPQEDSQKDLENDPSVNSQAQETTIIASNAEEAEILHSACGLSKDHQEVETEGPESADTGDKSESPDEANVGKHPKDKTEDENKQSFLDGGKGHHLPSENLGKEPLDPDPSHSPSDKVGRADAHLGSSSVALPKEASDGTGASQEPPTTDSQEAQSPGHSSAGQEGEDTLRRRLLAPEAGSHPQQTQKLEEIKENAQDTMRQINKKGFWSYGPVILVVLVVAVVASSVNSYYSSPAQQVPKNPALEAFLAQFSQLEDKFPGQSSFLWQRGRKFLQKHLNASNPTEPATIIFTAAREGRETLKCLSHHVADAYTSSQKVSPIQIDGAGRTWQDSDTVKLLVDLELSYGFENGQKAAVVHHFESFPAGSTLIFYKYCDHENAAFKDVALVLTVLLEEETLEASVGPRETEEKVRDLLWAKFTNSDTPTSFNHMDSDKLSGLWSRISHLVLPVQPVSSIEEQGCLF

For the compound `NC(=O)N1C(=O)C2C(C1=O)C1C=C(CCCO)C2C(c2ccc(CN3CCCC3)cc2)N1Cc1sc2ccccc2c1Cl` (stereo not given), the composite z-score in assay [1] is -0.161; in assay [2], 0.224; in [3], -0.0867; in [4], 0.0718; in assay [5], 0.0517; in assay [6] it was 0.0965. The composite z-score in assay [7] is 0.834; in [9], -0.835; in assay [10] it was -0.323; in [11] it was 0.634; in assay [15], 1.97; in [17], -0.208. Further, the composite z-score in assay [18] was -0.275; in assay [19], -0.348; in [20] it was -0.112. In addition, the z-score in assay [8] was -0.824 (inactive); in [12], -0.75 (inactive); in [13], -0.399 (inactive); in assay [14], -1.27 (inactive); in assay [16], 0.465 (inactive).

Take `CC(C)C[C@H]1NC(=O)C([C@@H](C)OCc2ccccc2)NC(=O)[C@@]23C(=O)N[C@@H](Cc4ccccc4)C2[C@H](C)[C@@]2(C)O[C@H]2C3/C=C/C/C=C\CNC1=O` (stereo not given in full): the composite z-score is -0.61 in assay [1]; 0.583 in [2]; -0.0712 in [3]; 0.775 in assay [4]; 0.831 in [5]; 1.21 in [6]. The composite z-score in assay [7] came to 1.06; in assay [9], 0.517; in assay [10], 3.36; in [11], 1.55; in [15], 2.01; in [17], 0.039. In addition, the composite z-score was 0.697 in [18], 1.1 in [19] and 0.138 in assay [20]. For the same compound, the z-score in [8] was 2.71 (inactive); in assay [12], -0.099 (inactive); in assay [13], -1.21 (inactive); in assay [14], 0.206 (inactive); in [16], -0.281 (inactive).

Consider `COC(=O)[C@@]1(Cc2ccc(OC)cc2)[C@H]2c3cc(C(=O)N4CCCC4)n(Cc4ccc(C(F)(F)F)nc4)c3C[C@H]2CN1C(=O)c1ccccc1`, for which the composite z-score in [1] was 0.308; in [2], 0.374; in assay [3], -0.102; in assay [4], 0.999; in assay [5], 1.21; in [6] it was 1.66. For the same compound, the composite z-score was 1.24 in assay [7]; -0.25 in [9]; 0.388 in [10]; 0.0861 in assay [11]; 1.05 in assay [15]; 0.248 in assay [17]. The figures for the composite z-score in assay [18], in assay [19] and in assay [20] were 0.113, 0.269 and 0.131, respectively. For the same compound, the z-score was 0.491 (inactive) in assay [8]; -0.361 (inactive) in [12]; -0.138 (inactive) in assay [13]; -0.707 (inactive) in assay [14]; -1.1 (inactive) in assay [16].

`COc1cc(C(O)C2C=CC3C(=O)N(c4ccccc4)C(=O)C3N2Nc2ccccc2F)cc(OC)c1OC` (stereo not given): the composite z-score is -0.0643 in assay [1]; 0.155 in assay [2]; 0.0253 in assay [3]; 0.935 in assay [4]; 1.64 in assay [5]; 1.93 in assay [6]. The composite z-score in [7] was 1.29; in assay [9] it was 0.612; in [10] it was 0.252; in [11] it was 1.54; in assay [15], 3.58; in assay [17], 0.122. The results for the composite z-score in assay [18], in [19] and in assay [20] were 0.334, 1.09 and -0.027, respectively. Also, the z-score is 1.26 (inactive) in assay [8]; 0.785 (inactive) in assay [12]; 0.578 (inactive) in [13]; 1.32 (inactive) in assay [14]; -0.629 (inactive) in [16].

Take `O=C1c2ccccc2[C@@]2(Cc3ccccc3N(Cc3ccccc3)C2=O)[C@H](c2ccc(CO)cc2)N1Cc1ccccc1Cl`: the composite z-score in assay [1] is 0.209; in assay [2], -0.337; in assay [3], -0.0934; in [4], -0.127; in assay [5] it was -1.04; in assay [6], -0.579. In addition, the composite z-score in assay [7] is -1.13; in assay [9] it was -0.164; in [10] it was -0.0541; in assay [11], 0.11; in assay [15] it was -0.394; in assay [17], -0.0812. Also, the composite z-score was -0.109 in [18], -0.149 in assay [19] and -0.146 in assay [20]. Further, the z-score in assay [8] was 1.13 (inactive); in [12], -0.251 (inactive); in assay [13] it was -0.602 (inactive); in assay [14], -2.35 (inactive); in assay [16] it was -0.499 (inactive).
